This excerpt belongs to a sample that is enriched for hits.
Dicer processing = inhibitors of Dicer pre-microRNA processing, primary screen, biochemical, cat-ELCCA, chemiluminescence; Endoribonuclease Dicer (Homo sapiens), Q9UPY3; cat-ELCCA pre-miR-21 Dicer processing; active compounds read high; z-score at 25 µM; 47,000 tested, 6% active; AID 1347074, 2019; in the data active = z-score above about 3, passing the limit was not always enough;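 note: higher signal means more uncleaved substrate so more Dicer inhibition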
Each line names hits and unclear results; the compound was inactive in the other large screens.

Cc1cn2c(nc1=O)O[C@H]1C[C@H]2O[C@@H]1COC(=O)c1ccccc1	none
Cc1sc2c(c1C)C(=O)/C(=C\Nc1ncccn1)S(=O)(=O)N2C	none
COC(=O)c1ccc(S(=O)(=O)N2CCCCCC2)n1C	none
Cc1c2c(=O)n(-c3nc4ccccc4s3)[nH]c2cc(=O)n1Cc1ccc(C(=O)O)cc1	Dicer processing 27.1
CSc1nc(-c2ccco2)nn1C(C)=O	none
CCCCC1(O)CC(c2ccc(OC)cc2)NC(c2ccc(OC)cc2)C1C (centres undefined)	Dicer processing 3.2
O=C1c2cccnc2C(=O)N1c1cccc(-c2nc3ccccc3o2)c1	none
N#Cc1c(=O)c2ccccc2n2ccccc12	none
O=C(O)c1ccc(S(=O)(=O)Nc2ccc3oc4c(c3c2)C(=O)CCC4)cc1	none
C=CCN1C(=O)C(O)(CC(=O)c2ccccc2OC)c2ccccc21 (centres undefined)	none
O=C(NNC(=NS(=O)(=O)c1ccccc1)NNC(=O)c1cccc(Cl)c1)c1cccc(Cl)c1	Dicer processing 3.1
O=C1c2ccccc2-c2cccc(C(=O)N3CCCCC3)c21	none
COC(=O)C1=C(C)NC2=C(C(=O)CCC2)C1c1cc([N+](=O)[O-])c(C)s1 (centres undefined)	none
Cc1ccc(NC(=O)CC(CC(=O)O)c2ccccc2)nc1 (centres undefined)	Dicer processing 3.7
CC(=O)Nc1nc2ccc(Br)cc2s1	none
COC(=O)c1c(OC)ccc([N+](=O)[O-])c1OC	none
CS(=O)(=NC(=O)c1cc(C(F)(F)F)cc(C(F)(F)F)c1)c1ccc(Cl)cc1 (centres undefined)	none
CCCC(=O)N(c1ccc2oc(=O)sc2c1)S(=O)(=O)c1ccc(F)cc1C	none
FC(F)(F)c1cc(-c2ccc(Cl)cc2)nc2ccnn12	none
CC(C)C(OC(=O)c1ccccc1)c1nccc2ccccc12 (centres undefined)	none
Cc1cc2nc(-c3ccc4c(c3)CCC4)cc(C(F)(F)F)n2n1	none
Cc1cc(NCCCCO)n2c(nc3ccccc32)c1C#N	none
Cc1noc(C)c1S(=O)(=O)N(Cc1ccccn1)Cc1ccccn1	none
COc1ccc(-c2nc3cc(NS(=O)(=O)c4ccccc4)ccc3o2)cc1Br	none
O=C(C1CCCCC1)N1CCn2c1nc1ccccc12	none
O=C(Cn1nnc(-c2ccccc2Oc2ccc(Cl)cc2Cl)n1)NNC(=S)Nc1cc(Cl)cc(Cl)c1	Dicer processing 6.3
CCOC(=O)N1CCN(S(=O)(=O)c2ccc(Cl)cc2)CC1	none
Cc1ccc(C2C=C(c3ccc(Cl)cc3)Nc3nc(NS(C)(=O)=O)nn32)cc1 (centres undefined)	none
C/C(=N\OCc1ccc(Br)cc1)c1ccc(Sc2ccccn2)c([N+](=O)[O-])c1	none
O=C1CSCC(=O)N1c1ncc(C(F)(F)F)cc1Cl	none
CCOC(=O)c1cnc(C(F)(F)F)nc1NNC(=O)c1ccc(Cl)cc1	Dicer processing 3.2
C=CCOC(=O)C(CC(=O)O)NC(=O)OCC1c2ccccc2-c2ccccc21 (centres undefined)	none
Cc1ccc(C(=O)CC2(O)C(=O)N(CCc3ccccc3)c3ccc(Cl)cc32)o1 (centres undefined)	Dicer processing 5.2
Nc1ccccc1NC(=O)c1ccccc1O	none
O=C(c1cnn2c(C(F)F)cc(-c3ccccc3)nc12)N1CCCc2ccccc21	none
COC(=O)c1ccc(CN(C)C)o1	Dicer processing 5.8
COc1ccc(O)c(C2=NN3C(C2)c2ccccc2OC3c2ccccc2F)c1 (centres undefined)	Dicer processing 6.9
CC(C)NC(=O)C1c2ccccc2Oc2ccccc21	none
O=C(Nc1ccc(Cl)cc1)Nc1ccccc1C(=O)NC1CCSC1 (centres undefined)	none
CCCCCOc1ccc(C2NC(=O)NC2=O)cc1 (centres undefined)	none
Nc1cc(Cl)ccc1Oc1ccccc1	none
O=C(NCc1cccs1)c1nc2ncccn2n1	none
O=S(=O)(c1ccc(F)cc1)N1CCN(c2ccc(F)cc2)CC1	none
Cc1cccnc1Nc1nc(-c2ccccc2)cs1	none
O=C(Nc1ccc(N2C(=O)c3cccnc3C2=O)cc1)c1ccco1	none
O=C(O)c1cc(NC(=O)c2cccs2)cc(C(=O)O)c1	none
CCc1cc(C(=O)c2ccc(OC)cc2)c(NC(=O)CSc2nnc(-c3snnc3C)n2C2CC2)s1	none
COc1ccc(N=C2C(=O)Nc3ccc(Br)cc32)cc1	none
COc1ccccc1N1CCN(C(=O)C(C)Nc2ccccn2)CC1 (centres undefined)	none
CC1CCN(C(=O)c2cc3n(n2)C(C(F)(F)F)CC(c2ccc(Br)cc2)N3)CC1 (centres undefined)	Dicer processing 5.4
COCCNc1nc2ccc(C)cc2[nH]1	none
CCCCOc1ccc(Cc2c(O)nc(SC)[nH]c2=O)cc1	none
c1ccc2c(c1)nc1n2CN(CCN2CCOCC2)CN1	Dicer processing 3.2
Cc1ccc(C(=O)n2nc(C)c(Sc3ncccn3)c2C)cc1	none
O=C(CSc1nnc2c(n1)[nH]c1ccccc12)Nc1nnc(-c2ccccc2)s1	none
Cc1c(C)n(CC(O)CNC2CCCCC2)c2ccccc12 (centres undefined)	none
Cc1nc(SC(C(=O)c2ccccc2)c2ccccc2)n[nH]1 (centres undefined)	none
O=C(C1c2ccccc2Oc2ccccc21)N1CCCC1	Dicer processing 4
CCOC(=O)c1c(C)nn(-c2ccc(NC(=O)c3snnc3C)cc2)c1C	none
Cc1nc2c(C)cccc2c2c1CCN2c1ccccc1F	Dicer processing 3.2
O=C(O)CCCN1C(=O)C(=O)/C(=C(/O)c2ccccc2)C1c1ccc(Br)cc1 (centres undefined)	Dicer processing 3.9
Cc1nn(C)c(Sc2ncccn2)c1[N+](=O)[O-]	none
CCOC(=O)NC(=S)Nc1cccc(C)n1	none
COc1ccc(/C=C/c2nc3n(n2)C=COc2ccccc2-3)cc1	none
CC1CCN(C(=O)Cn2cnc3c2c(=O)n(C)c(=O)n3C)CC1	Dicer processing 3.13
COc1ccc(C(=O)Cn2c3ccccc3n3nc(-c4ccco4)nc23)cc1	none
COc1ccc(S(=O)(=O)Nc2cc(OC)c(Cl)cc2OC)cc1	none
Nc1nccc(/C=C/c2c(F)cccc2Cl)n1	none
CN(CCc1ccccn1)Cc1ccc(Cl)cc1	Dicer processing 3.7
COC(=O)CSc1cc(C(F)(F)F)nc2ccccc12	none
N/C(=N\NS(=O)(=O)c1cc(C(F)(F)F)cc(C(F)(F)F)c1)c1ccccn1	none
COc1ccccc1-n1cnc2c(sc3nc(N4CCOCC4)c4c(c32)CC(C)(C)OC4)c1=O	none
Oc1ccccc1/C=N/NC(=S)NC1CC2CC1C1C=CCC21 (centres undefined)	Dicer processing 3.8
COc1cc(C2SCCS2)cc(Br)c1OS(=O)(=O)c1cc(C)c(Cl)cc1C	none
Cc1ccc(C)c2c(=O)c(C(=O)O)c[nH]c12	none
Cc1ccc2c(c1)c(C)c(C)n2CC(O)CN1CCCCC1C (centres undefined)	Dicer processing 3.6
COc1ccc(Sc2ccc(OC)cc2C(=O)O)c(C(=O)O)c1	none
Cc1cc(C)c(C)c(Oc2coc3cc(OC(=O)c4ccco4)ccc3c2=O)c1	none
NC[C@@H]1O[C@H](O[C@H]2[C@@H](O)[C@H](O[C@@H]3[C@@H](O)[C@H](N)C[C@H](N)[C@H]3OC3O[C@H](CO)[C@@H](O)[C@H](O)[C@H]3N)O[C@@H]2CO)[C@H](N)[C@@H](O)[C@@H]1O (some centres undefined)	none
Cc1cc(=O)oc2cc(NS(=O)(=O)c3cccs3)ccc12	none
CCOC(=O)c1cnc(Nc2ccccc2)nc1C(F)(F)F	none
CC(C)(C)NC(=S)NNC(=O)c1ccc(-c2ccc(Cl)cc2)s1	none
O=C(O)CCCC(=O)NCCc1ccncc1	none
CCCCCCCc1c(O)c2cccc3c4ccccc4n(c1=O)c23	none
Cc1ccc(C2Oc3ccccc3C3CC(c4ccncc4)=NN32)cc1 (centres undefined)	none
CC1CN(C(=O)C2c3ccccc3Oc3ccccc32)CC(C)O1 (centres undefined)	none
N=c1scc(-c2ccc(Br)cc2)n1-c1ccccc1	none
COC(=O)C1CCN(C(=O)Cn2cnc3c2c(=O)n(C)c(=O)n3C)CC1	Dicer processing 4.63
CCOC(=O)C(=O)Nc1nc2ccc(S(C)(=O)=O)cc2s1	Dicer processing 5.83
CNC(=O)c1cccc2c1-c1ccccc1C2=O	none
COc1ccccc1N1C(=O)C2CC=C(Cl)CC2C1=O (centres undefined)	none
O=C(CC1Sc2ccccc2NC1=O)Nc1ccccc1Cl (centres undefined)	none
CCCOc1cccc(C2Nc3ccccc3NC3=C2C(=O)CC(C)(C)C3)c1 (centres undefined)	none

Bioassay records deposited in PubChem BioAssay by Center for Chemical Genomics, University of Michigan.
